Measured values from PubChem BioAssay (Tox21).
Active and inactive are the calls of the source. A call without a number means that no potency is given here. The call rests on the fitted dose curve; in most records, active means well fitted curve in the direction sought with a large enough effect in the repeat runs; inconclusive means weak or mixed curves; inactive means flat fitted curve, though single readings scatter.

test: qHTS assay to test for compound auto fluorescence at 460 nm (blue) in HEK293 cell free culture (AID 720681); settings: cell-free medium, autofluorescence 405/460 nm (blue); series mostly up to 91.3 µM
Text: U.S. Tox21 Program National Center for Advancing Translational Sciences [NCATS] NIH Chemical Genomics Center [NCGC] U.S. Environmental Protection Agency [EPA] National Institutes of Environmental Health Sciences [NIEHS] National Toxicology Program [NTP] U.S. Food and Drug Administration [FDA] Tox21 Assay Overview: Compound auto fluorescence often interferes with screening of the compound library against various biological targets and signaling pathways. Some of these compounds may have fluorophoric properties. Such properties may interfere with the assay outputs resulting in false positives and/or negatives. To decrease such complications and ensure the compound activities are relevant in terms of biological response, the Tox21 10K compound library was screened for auto fluorescence. From the fluorophores used as reporter signals in our screening assays, the auto fluorescence equivalencies of compounds against three fluorophores have been evaluated: Triamterene, Fluorescein and Rose Bengal sodium for blue, green and red fluorescence, respectively. The fluorescence intensities were measured using Excitation/Emission wavelengths at 405/460nm, 485/535nm and 540/590nm for blue, green and red labels, respectively. This assay includes the blue fluorescence data.
Tox21 Assay Protocol Summary: 5 uL of culture medium (DMEM containing 10% FBS) per well was dispensed into black wall/clear bottom 1536-well plates using a Multidrop Combi Dispenser (ThermoFisher Scientific, Waltham, MA). After 23 nL compound or DMSO vehicle was transferred into assay plate by a pintool work station (Kalypsys, San Diego, CA), fluorescence intensities in the assay plates were measured by an Envision (PerkinElmer, Shelton, CT) plate reader using three labels for measuring blue, green and red fluorescence at […] 460, 535 and 590nm respectively.

Question: For `Cc1ccc2c(Br)cc(Br)c(O)c2n1`, which Potency is on record?
Answer: inactive

Question: For `O=C1c2ccccc2C(=O)C1(O)O`, which Potency is on record?
Answer: inactive

Question: For `CCCCCC[C@@H](O)C/C=C\CCCCCCCC(=O)O`, which Potency is on record?
Answer: inactive

Question: For `CC(=O)NC1(c2cccc(F)c2)CCN(CC[C@@]2(c3ccc(Cl)c(Cl)c3)CN(c3ccccc3)C(=O)CO2)CC1`, which Potency is on record?
Answer: inactive

Question: With `Oc1c(I)cc(I)c2cccnc12` as the molecule, how does the Potency read?
Answer: inactive

Question: For `CC1(C)S[C@@H]2[C@H](NC(=O)C(c3ccccc3)S(=O)(=O)O)C(=O)N2[C@H]1C(=O)O` (stereo not given in full), which Potency is on record?
Answer: inactive

Question: Which Potency does the source give for `C=C/C(C)=C/C/C=C(\C)CCC=C(C)C` here?
Answer: inactive

Question: With `Oc1cc2c(cc1O)[C@H]1c3ccc(O)c(O)c3OC[C@@]1(O)C2` as the molecule, how does the Potency read?
Answer: inactive

Question: With `O=c1c(O)c(-c2ccc(O)cc2)oc2cc(O)cc(O)c12` as the molecule, how does the Potency read?
Answer: inactive

Question: With `C=C(C)CCCC(C)CCO` (stereo not given) as the molecule, how does the Potency read?
Answer: inactive

Question: Which Potency does the source give for `O=c1cc(-c2ccccc2)oc2ccc3ccccc3c12` here?
Answer: inactive

Question: For `CCCCOc1ccc(OCCCN2CCOCC2)cc1`, which fluorescence, % of fluorescent control is on record?
Answer: -0.123% [at 18.6 µM] (inactive)

Question: Which Potency does the source give for `CCCC(=O)C(=O)O` here?
Answer: inactive

Question: For `NC1[C@H]2CN(c3nc4c(cc3F)c(=O)c(C(=O)O)cn4-c3ccc(F)cc3F)C[C@@H]12` (stereo not given in full), which Potency is on record?
Answer: inactive

Question: For `CCOC(=O)c1ccccc1C(=C1C=C(Br)C(=O)C(Br)=C1)c1cc(Br)c(O)c(Br)c1`, which Potency is on record?
Answer: inactive

Question: For `c1ccc2sc(SN(C3CCCCC3)C3CCCCC3)nc2c1`, which Potency is on record?
Answer: inactive

Question: With `Cc1cccc(O)c1N` as the molecule, how does the Potency read?
Answer: inactive

Question: For `O[C@@H]1CO[C@H]2[C@@H]1OC[C@@H]2O`, which Potency is on record?
Answer: inactive

Question: Which Potency does the source give for `CC=C(Cl)Cl` here?
Answer: inactive

Question: For `C[C@@H](O[C@H]1OCCN(Cc2n[nH]c(=O)[nH]2)[C@H]1c1ccc(F)cc1)c1cc(C(F)(F)F)cc(C(F)(F)F)c1`, which Potency is on record?
Answer: inactive

Question: For `CC1=C(CC=O)C(C)(C)CCC1`, which Potency is on record?
Answer: inactive

Question: With `Clc1ccc(Nc2nnc(Cc3ccncc3)c3ccccc23)cc1` as the molecule, how does the Potency read?
Answer: inactive

Question: For `CCOC(=O)/C=C/C(=O)OCC`, which Potency is on record?
Answer: inactive

Question: With `CO[C@]1(NC(=O)CSC(F)F)C(=O)N2C(C(=O)O)=C(CSc3nnnn3CCO)CO[C@H]21` as the molecule, how does the Potency read?
Answer: inactive

Question: For `Cc1ccccc1S`, which Potency is on record?
Answer: inactive

Question: With `C=CC(=O)[O-].C=CC(=O)[O-].[Zn+2]` as the molecule, how does the Potency read?
Answer: inactive

Question: For `OCCOCC#CCOCCO`, which Potency is on record?
Answer: inactive

Question: With `NC(=O)c1ccncc1` as the molecule, how does the Potency read?
Answer: inactive

Question: Which Potency does the source give for `CC(=O)OCC(=O)NCCCOc1cccc(CN2CCCCC2)c1` here?
Answer: inactive

Question: For `C=C(C)C(=O)OCCOCCOC(=O)C(=C)C`, which Potency is on record?
Answer: inactive

Question: Which Potency does the source give for `O=[N+]([O-])c1ccc(O/N=C/c2cc(Br)c(O)c(Br)c2)c([N+](=O)[O-])c1` here?
Answer: inactive

Question: Which Potency does the source give for `CC(C)c1nc(CN(C)C(=O)N[C@H](C(=O)N[C@@H](Cc2ccccc2)C[C@H](O)[C@H](Cc2ccccc2)NC(=O)OCc2cncs2)C(C)C)cs1` here?
Answer: inactive

Question: With `O=C(Nc1cccc2c(=O)cc(-c3nn[nH]n3)oc12)c1ccc(OCCCCc2ccccc2)cc1` as the molecule, how does the Potency read?
Answer: inactive

Question: With `Cc1cc(C)cc(N)c1` as the molecule, how does the Potency read?
Answer: inactive

Question: With `O=C1c2ccccc2C(=O)N1CCc1noc(-c2ccc(CN3CCCCCC3)s2)n1` as the molecule, how does the Potency read?
Answer: inactive

Question: For `CC(=O)Nc1cc(S(=O)(=O)O)cc2cc(S(=O)(=O)O)c(N=Nc3ccccc3)c(O)c12`, which Potency is on record?
Answer: inactive

Question: For `CC1=C(Br)C(=O)C(Br)=C/C1=C(/c1ccccc1S(=O)(=O)O)c1cc(Br)c(O)c(Br)c1C`, which Potency is on record?
Answer: inactive

Question: Which Potency does the source give for `CC(C)Nc1cccnc1N1CCN(C(=O)c2cc3cc(NS(C)(=O)=O)ccc3[nH]2)CC1` here?
Answer: inactive

Question: With `CC1(C)[C@H](C(=O)O)N2C(=O)C[C@H]2S1(=O)=O` as the molecule, how does the Potency read?
Answer: inactive

Question: Which Potency does the source give for `Cc1c(C)c2c(c(C)c1OC(=O)CCC(=O)OCCO)CC[C@@](C)(CCC[C@H](C)CCC[C@H](C)CCCC(C)C)O2` here?
Answer: inactive
